SMILES strings stand for the structures.

Drawing on ChEMBL document CHEMBL2218924, “A broad activity screen in support of a chemogenomic map for kinase signalling research and drug discovery” (Biochem J, 2013), this text covers residual activity for 17 compounds.

The target of assay [1] is Serine/threonine-protein kinase PLK3 (Homo sapiens) (UniProt Q9H4B4). The note with it: at 1 µM.
The target is the same in assay [2]. The conditions noted are these: at 10 µM.
The target in assay [3] is T1, cAMP-dependent protein kinase catalytic subunit PRKX (Homo sapiens) (UniProt P51817).
T1 sequence (whole entry): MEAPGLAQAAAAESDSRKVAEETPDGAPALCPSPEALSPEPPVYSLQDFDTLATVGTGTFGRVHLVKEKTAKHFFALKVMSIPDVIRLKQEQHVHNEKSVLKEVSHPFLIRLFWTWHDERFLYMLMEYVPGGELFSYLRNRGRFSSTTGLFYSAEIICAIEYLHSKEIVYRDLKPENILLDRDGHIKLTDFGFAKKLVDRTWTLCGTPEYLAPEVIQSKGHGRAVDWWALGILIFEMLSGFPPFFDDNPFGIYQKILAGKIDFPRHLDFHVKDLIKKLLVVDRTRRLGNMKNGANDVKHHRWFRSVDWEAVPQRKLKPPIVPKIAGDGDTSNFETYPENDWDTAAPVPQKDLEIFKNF
The conditions noted are these: at 1 µM.

The target of assay [4] is T1, cAMP-dependent protein kinase catalytic subunit PRKX (Homo sapiens). The conditions noted are these: at 10 µM.
For assay [5], the target named is Protein-tyrosine kinase 2-beta (Homo sapiens) (UniProt Q14289). The conditions noted are these: at 1 µM.
The target is the same in assay [6]. The note with it: at 10 µM.
Assay [7] deals with Receptor-interacting serine/threonine-protein kinase 2 (Homo sapiens) (UniProt O43353). The conditions noted are these: at 1 µM.
Assay [8] shares this target. The conditions noted are these: at 10 µM.
Assay [9] deals with Rho-associated protein kinase 1 (Homo sapiens) (UniProt Q13464). The note with it: at 1 µM.
For assay [10] the target is unchanged. The conditions noted are these: at 10 µM.

Sequence of Receptor-interacting serine/threonine-protein kinase 2 (Homo sapiens) (O43353 whole entry): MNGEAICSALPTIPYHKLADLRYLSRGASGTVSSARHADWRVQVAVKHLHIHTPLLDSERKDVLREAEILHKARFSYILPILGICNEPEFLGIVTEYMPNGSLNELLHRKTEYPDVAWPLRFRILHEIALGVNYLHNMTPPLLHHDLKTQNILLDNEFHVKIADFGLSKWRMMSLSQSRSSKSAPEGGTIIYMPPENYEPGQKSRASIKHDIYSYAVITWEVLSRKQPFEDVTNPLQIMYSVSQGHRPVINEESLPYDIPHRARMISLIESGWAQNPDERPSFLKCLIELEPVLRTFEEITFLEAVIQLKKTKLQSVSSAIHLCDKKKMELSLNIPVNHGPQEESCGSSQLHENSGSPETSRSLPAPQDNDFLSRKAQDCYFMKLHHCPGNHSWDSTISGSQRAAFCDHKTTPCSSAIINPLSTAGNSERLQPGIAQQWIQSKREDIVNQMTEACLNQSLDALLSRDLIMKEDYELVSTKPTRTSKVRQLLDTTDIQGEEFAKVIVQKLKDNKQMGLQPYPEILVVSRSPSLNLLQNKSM
Sequence of Serine/threonine-protein kinase PLK3 (Homo sapiens) (Q9H4B4 whole entry, looked up): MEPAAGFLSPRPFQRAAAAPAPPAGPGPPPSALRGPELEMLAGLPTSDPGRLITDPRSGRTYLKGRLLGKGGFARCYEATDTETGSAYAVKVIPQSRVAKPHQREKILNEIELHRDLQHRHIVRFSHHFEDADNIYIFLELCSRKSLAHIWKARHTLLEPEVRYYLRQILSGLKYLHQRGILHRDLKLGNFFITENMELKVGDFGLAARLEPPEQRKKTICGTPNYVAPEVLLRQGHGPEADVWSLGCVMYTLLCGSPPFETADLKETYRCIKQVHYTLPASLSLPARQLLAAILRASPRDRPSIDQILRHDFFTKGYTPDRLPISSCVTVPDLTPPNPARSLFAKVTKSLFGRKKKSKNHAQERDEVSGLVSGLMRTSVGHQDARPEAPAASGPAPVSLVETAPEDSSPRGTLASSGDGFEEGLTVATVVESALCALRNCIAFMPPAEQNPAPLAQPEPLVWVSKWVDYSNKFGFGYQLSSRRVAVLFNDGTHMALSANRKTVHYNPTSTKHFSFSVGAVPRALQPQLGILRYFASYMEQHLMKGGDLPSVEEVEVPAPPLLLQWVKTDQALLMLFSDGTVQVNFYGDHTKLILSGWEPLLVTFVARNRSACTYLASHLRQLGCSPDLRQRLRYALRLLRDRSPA
Sequence of Rho-associated protein kinase 1 (Homo sapiens) (Q13464 2-1354 limits assumed): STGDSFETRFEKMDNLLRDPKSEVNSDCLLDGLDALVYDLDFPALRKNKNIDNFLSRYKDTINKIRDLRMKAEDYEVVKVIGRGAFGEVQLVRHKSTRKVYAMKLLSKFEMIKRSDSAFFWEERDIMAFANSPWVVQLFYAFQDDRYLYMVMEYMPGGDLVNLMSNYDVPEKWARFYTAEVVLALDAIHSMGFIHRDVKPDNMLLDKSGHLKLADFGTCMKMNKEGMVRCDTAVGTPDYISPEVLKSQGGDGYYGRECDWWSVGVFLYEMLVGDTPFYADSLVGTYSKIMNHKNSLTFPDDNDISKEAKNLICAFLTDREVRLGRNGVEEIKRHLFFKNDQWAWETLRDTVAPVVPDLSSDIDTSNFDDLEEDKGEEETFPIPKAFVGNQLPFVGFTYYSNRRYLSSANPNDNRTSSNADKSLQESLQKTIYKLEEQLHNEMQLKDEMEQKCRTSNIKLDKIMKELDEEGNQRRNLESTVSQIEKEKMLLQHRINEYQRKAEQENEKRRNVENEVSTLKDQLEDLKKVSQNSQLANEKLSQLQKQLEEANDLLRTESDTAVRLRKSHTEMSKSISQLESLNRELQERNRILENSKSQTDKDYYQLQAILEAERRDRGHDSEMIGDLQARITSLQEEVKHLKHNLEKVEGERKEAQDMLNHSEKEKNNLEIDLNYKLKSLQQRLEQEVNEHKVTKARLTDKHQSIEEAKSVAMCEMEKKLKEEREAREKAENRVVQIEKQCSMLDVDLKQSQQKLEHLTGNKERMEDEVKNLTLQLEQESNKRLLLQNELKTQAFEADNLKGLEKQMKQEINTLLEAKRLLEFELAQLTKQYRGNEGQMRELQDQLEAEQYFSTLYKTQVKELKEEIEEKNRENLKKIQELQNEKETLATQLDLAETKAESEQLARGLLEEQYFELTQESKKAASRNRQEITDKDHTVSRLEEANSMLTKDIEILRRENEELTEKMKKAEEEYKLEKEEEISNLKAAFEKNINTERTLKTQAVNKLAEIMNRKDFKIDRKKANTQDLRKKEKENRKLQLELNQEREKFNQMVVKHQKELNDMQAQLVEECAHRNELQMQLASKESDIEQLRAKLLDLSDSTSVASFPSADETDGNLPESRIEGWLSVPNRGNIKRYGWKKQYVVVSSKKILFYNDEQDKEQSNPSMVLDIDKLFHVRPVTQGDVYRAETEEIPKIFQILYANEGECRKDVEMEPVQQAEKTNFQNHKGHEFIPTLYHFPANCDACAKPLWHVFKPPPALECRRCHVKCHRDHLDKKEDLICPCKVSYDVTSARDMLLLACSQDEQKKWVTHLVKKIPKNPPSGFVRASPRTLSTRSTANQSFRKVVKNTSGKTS
Sequence of Protein-tyrosine kinase 2-beta (Homo sapiens) (Q14289 whole entry, looked up): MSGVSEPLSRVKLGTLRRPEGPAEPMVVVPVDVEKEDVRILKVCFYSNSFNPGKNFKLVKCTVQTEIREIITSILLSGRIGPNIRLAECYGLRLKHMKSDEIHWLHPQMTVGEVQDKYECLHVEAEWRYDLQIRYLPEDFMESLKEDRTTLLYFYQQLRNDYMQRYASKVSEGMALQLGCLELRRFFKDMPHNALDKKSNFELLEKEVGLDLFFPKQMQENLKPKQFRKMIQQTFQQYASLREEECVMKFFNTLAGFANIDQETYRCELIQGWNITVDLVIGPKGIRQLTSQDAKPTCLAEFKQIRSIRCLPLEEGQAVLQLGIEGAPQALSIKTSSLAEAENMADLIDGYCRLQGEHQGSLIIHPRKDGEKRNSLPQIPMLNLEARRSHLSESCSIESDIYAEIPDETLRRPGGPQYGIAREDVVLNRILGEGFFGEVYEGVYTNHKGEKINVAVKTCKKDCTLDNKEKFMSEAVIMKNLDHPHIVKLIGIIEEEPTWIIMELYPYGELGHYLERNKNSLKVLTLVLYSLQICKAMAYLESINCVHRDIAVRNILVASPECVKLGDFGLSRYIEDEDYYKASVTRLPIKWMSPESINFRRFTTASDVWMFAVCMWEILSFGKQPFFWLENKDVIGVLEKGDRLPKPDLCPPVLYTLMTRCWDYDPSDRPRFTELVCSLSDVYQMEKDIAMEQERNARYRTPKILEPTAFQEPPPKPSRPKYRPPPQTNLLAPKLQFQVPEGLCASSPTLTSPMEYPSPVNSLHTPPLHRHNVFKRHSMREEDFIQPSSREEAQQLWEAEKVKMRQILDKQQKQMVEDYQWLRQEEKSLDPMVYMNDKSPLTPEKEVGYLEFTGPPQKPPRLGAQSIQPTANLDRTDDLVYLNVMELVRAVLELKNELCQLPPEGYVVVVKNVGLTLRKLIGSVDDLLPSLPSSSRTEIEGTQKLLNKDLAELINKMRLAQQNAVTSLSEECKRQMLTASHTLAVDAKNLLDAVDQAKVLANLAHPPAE

Turning to `O=C1Nc2cc(Br)ccc2/C1=C1/Nc2ccccc2/C1=N\O`, the residual activity was 100% (inactive) in assay [1]; 91% in assay [2]; 73% in assay [3]; 36% in assay [4]; 10% in assay [5]; 3% in [6]. The residual activity stood at 78% in assay [7], 85% in assay [8], 113% in [9] and 102% in assay [10].
With `COc1ccc(S(=O)(=O)N(CCO)c2ccccc2CN(C)C/C=C/c2ccc(Cl)cc2)cc1`, the residual activity in assay [1] is 87% (inactive); in assay [2], 96%; in assay [3], 88%; in [4], 51%; in [5], 109%; in [6] it was 96%. Moreover, the residual activity in assay [7] came out at 92%; in assay [8] it was 91%; in assay [9], 134%; in assay [10] it was 124%.
Regarding `Cc1nc2cc3nc(-c4cccs4)cnc3cc2n1C`, the residual activity is 101% (inactive) in assay [1]; 105% in [2]; 108% in [3]; 101% in assay [4]; 123% in [5]; 87% in [6]. Moreover, the residual activity in assay [7] turned out to be 84%; in assay [8], 49%; in assay [9] it was 102%; in assay [10], 107%.
For the compound `Cc1nc(-c2ccccc2)c(-c2ccncc2)o1`, the residual activity in assay [1] is 106% (inactive); in assay [2], 96%; in assay [3], 86%; in assay [4], 85%; in [5], 91%; in assay [6], 79%. Also, the residual activity turned out to be 58% in assay [7], 25% in assay [8], 124% in [9] and 108% in assay [10].
As to `O=C1c2ccccc2-[n+]2ccc3c([nH]c4ccccc43)c21`, the residual activity was 98% (inactive) in assay [1]; 91% in [2]; 92% in [3]; 53% in [4]; 101% in [5]; 97% in assay [6]. Also, the residual activity in assay [7] was 90%; in assay [8], 88%; in [9], 126%; in [10], 115%.
On to `O=C(Nc1cccc(Nc2nccc(Nc3cccc(C(F)(F)F)c3)n2)c1)C1CC1`, for which the residual activity in assay [1] was 73% (inactive); in assay [2] it was 88%; in [3] it was 103%; in assay [4], 51%; in [5], 55%; in assay [6] it was 12%. For the same compound, the residual activity was 69% in [7], 71% in [8], 106% in [9] and 127% in [10].
In the case of `COc1cc2ncnc(Nc3ccc(O)c(Br)c3)c2cc1OC`, the residual activity in [1] is 92% (inactive); in assay [2] it was 88%; in [3], 90%; in assay [4], 66%; in assay [5], 85%; in assay [6], 42%. Also, the residual activity in assay [7] is 20%; in assay [8] it was 8%; in [9], 116%; in [10], 102%.
Take `O=C1NC(=O)c2c1c1c3ccccc3[nH]c1c1[nH]c3cc(Br)ccc3c21`: the residual activity in [1] is 96% (inactive); in assay [2] it was 83%; in assay [3], 85%; in [4], 77%; in assay [5] it was 71%; in assay [6] it was 84%. The residual activity is 92% in assay [7], 93% in assay [8], 112% in assay [9] and 93% in assay [10].
Regarding `CO[C@H]1[C@@H](OC)C[C@H](C)[C@@H](OC)C2=CC(=O)C=C(NC(=O)/C(C)=C/C=C/[C@H](OC)[C@@H](OC(N)=O)/C(C)=C/[C@@H]1C)C2=O`, the residual activity is 99% (inactive) in assay [1]; 104% in assay [2]; 80% in [3]; 72% in assay [4]; 124% in [5]; 100% in assay [6]. For the same compound, the residual activity in assay [7] was 93%; in assay [8], 96%; in assay [9] it was 121%.
Consider `Cc1cc2ncc(-c3ccccc3)nc2cc1C`, for which the residual activity in [1] was 87% (inactive); in assay [2], 92%; in assay [3], 108%; in assay [4], 97%; in assay [5], 126%; in [6], 101%. For the same compound, the figures for the residual activity in [7] and in assay [8] were 108% and 82%, respectively.
For the compound `O=C1NC(=O)c2cc(Nc3ccc(F)cc3)c(Nc3ccc(F)cc3)cc21`, the residual activity in assay [1] was 92% (inactive); in assay [2], 80%; in assay [3], 90%; in [4] it was 48%; in [5], 119%; in assay [6] it was 81%. The residual activity came out at 76% in assay [7], 42% in assay [8], 108% in assay [9] and 123% in assay [10].
For `O=C1NC(=O)/C(=C\c2ccc3nccnc3c2)S1`, the residual activity was 95% (inactive) in assay [1]; 85% in assay [2]; 67% in assay [3]; 27% in assay [4]; 124% in assay [5]; 103% in assay [6]. Also, the residual activity turned out to be 56% in [7], 21% in [8], 109% in [9] and 107% in assay [10].
As for `Oc1n[nH]c2nnc(-c3c(-c4ccccc4)nn4ccccc34)cc12`, the residual activity in assay [1] was 96% (inactive); in assay [2], 89%; in [3], 86%; in [4], 81%; in assay [5], 102%; in assay [6], 88%. In addition, the residual activity in [7] worked out at 87%; in [8] it was 85%; in assay [9], 121%; in assay [10], 104%.
For the compound `CNc1cc2c(Nc3cccc(Br)c3)ncnc2cn1`, the residual activity was 90% (inactive) in assay [1]; 91% in assay [2]; 95% in assay [3]; 75% in assay [4]; 116% in [5]; 64% in [6]. Also, the residual activity in [7] is 43%; in [8], 38%; in assay [9], 110%; in [10], 126%.
Regarding `CC(C)n1cnc2/c(=N/c3cccc(Cl)c3)nc(NCCO)[nH]c21`, the residual activity was 93% (inactive) in assay [1]; 57% in [2]; 82% in [3]; 65% in [4]; 56% in assay [5]; 18% in assay [6]. In addition, the residual activity in assay [7] stood at 77%; in assay [8] it was 68%; in [9], 113%; in assay [10], 82%.
For `O=C(O)c1ccc2c3c1cccc3c(=O)n1c3ccccc3nc21`, the residual activity was 106% (inactive) in assay [1]; 98% in assay [2]; 84% in assay [3]; 68% in assay [4]; 88% in assay [5]; 42% in assay [6]. Also, the residual activity in assay [7] was 96%; in [8], 82%; in assay [9], 113%; in [10], 80%.
`Nc1n[nH]c2nnc(-c3c(-c4ccccc4)nn4ccccc34)cc12`: the residual activity in assay [1] was 97% (inactive); in assay [2] it was 99%; in assay [3], 92%; in assay [4] it was 74%; in assay [5] it was 95%; in assay [6], 72%. Besides, the residual activity in assay [7] was found to be 88%; in [8] it was 78%; in [9] it was 106%; in assay [10], 105%.

As usually defined, the residual activity is the signal under treatment as a percentage of the control signal.
